# Laboratory results reported in PubChem BioAssay AID2578 (National Center for Advancing Translational Sciences (NCATS), 2010).
# Values without a mark were called inactive. Calls come from the whole dose curve; as a rule, active = well fitted curve in the direction sought with a large enough effect; inactive = no such curve, though single readings can be large or run the other way.
# Target: Alpha-galactosidase A (Homo sapiens) (UniProt P06280)
# Assay: qHTS Assay for Inhibitors and Activators of N370S glucocerebrosidase as a Potential Chaperone Treatment of Gaucher Disease: Alpha-Galactosidase Counterscreen
# Conditions: purified enzyme, 4-MU-alpha-Gal fluorescence, 20 min; series mostly up to 57.5 µM; activity change, negative = inhibition: at the top concentration
# Text: NIH Chemical Genomics Center [NCGC] NIH Molecular Libraries Probe Production Centers Network [MLPCN] MLPCN Grant: MH086442-01 Assay Submitter (PI): Wei Zheng Glucocerebrosidase (GC) catalyzes the hydrolysis of beta-glucocerebroside to glucose and ceramide in lysosomes. Mutations in the glucocerebrosidase gene result in Gaucher disease, an autosomal recessive lysosomal storage disorder. Many of the mutations encountered in patients with Gaucher disease are missense alterations that may cause misfolding, decreased stability and/or mistrafficking of this lysosomal protein. […] These inhibitors include iminosugar analogs and three non-iminosugar inhibitors identified from a previous HTS of 62,000 compounds with the wild type recombinant enzyme. However, the enhancement of enzyme activity by the chaperone action of an enzyme inhibitor must be balanced against the direct inhibition of the enzyme. An enzyme activator could also function as a chaperone by binding to the enzyme and helping to correct its misfolding and mistrafficking. While activators for GC have not yet been identified, they may have better therapeutic potential than inhibitors. Therefore the discovery and development of chemical activators may provide a new strategy for the chaperone therapy. To characterize compound selectivity, selected hits from the primary screen were screened against purified alpha-galactosidase, a related sugar hydrolase. Alpha-galactosidase is a homodimeric glycoprotein that hydrolyzes the terminal alpha-galactosyl moieties from glycolipids and glycoproteins.
# NCGC Assay Protocol Summary: This is a fluorogenic enzyme assay with 4-Methylumbelliferyl alpha-D-galactopyranoside as the substrate and human […] as the enzyme preparation. Upon the hydrolysis of this fluorogenic substrate, the resulting product, […]. 4-Methyllumbelliferone, can be excited at 365 nm and emits at 440 nm. This fluorescence which can be detected by a standard fluorescence plate reader. Data were normalized to the controls for basal activity (without enzyme) and 100% activity (with enzyme). In the AC50 values were determined from concentration-response data modeled with the standard Hill equation. Assay buffer: 50 mM citric acid (titrated with potassium phosphate to pH 4.5), 0.005% Tween-20, pH 4.5. (pH 4.5 is an optimal condition for this enzyme assay) 1536-well assay protocol for the human alpha-galactosidase: (1) Add 2 ul/well of enzyme (12 nM final) (2) Add 23 nL compounds in DMSO solution. The final titration was 0.7 nM to 77 uM. (3) Add 1 ul of substrate ([…]) (4) Incubate at room temperature for 20 min. (5) Add 2 ul stop solution (1M NaOH and 1M Glycine mixture, pH 10) (6) Detect the assay plate in a ViewLux plate reader (PerkinElmer) with Ex=365 nm and Em=440nm. Keywords: MLSMR, MLPCN, NIH Roadmap, qHTS, NCGC, : Alpha-galactosidase, Fabry Disease, pharmacological chaperone, chaperone therapy
# Chain of Alpha-galactosidase A (Homo sapiens) (P06280 whole entry, looked up): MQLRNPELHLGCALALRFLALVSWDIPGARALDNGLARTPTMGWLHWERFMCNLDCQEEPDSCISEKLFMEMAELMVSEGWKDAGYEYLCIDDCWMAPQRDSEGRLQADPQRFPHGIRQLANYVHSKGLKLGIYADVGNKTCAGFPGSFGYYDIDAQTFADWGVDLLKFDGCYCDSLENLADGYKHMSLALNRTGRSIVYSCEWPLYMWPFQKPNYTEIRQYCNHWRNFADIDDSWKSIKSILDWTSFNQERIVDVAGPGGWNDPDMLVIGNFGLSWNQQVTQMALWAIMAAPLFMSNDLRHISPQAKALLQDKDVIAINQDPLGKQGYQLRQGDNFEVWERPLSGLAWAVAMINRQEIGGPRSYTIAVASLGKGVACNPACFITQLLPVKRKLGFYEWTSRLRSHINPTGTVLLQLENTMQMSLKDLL
row,Structure (SMILES),"activity change, negative = inhibition [%]"
1,CC(C)(C)c1ccc(S(=O)(=O)N2CCN(c3nc(-c4ccccc4)nc4ccccc34)CC2)cc1,-7.91
2,O=S(=O)(c1ccc(OC(F)(F)F)cc1)N1CCN(c2nc(-c3ccccc3)nc3ccccc23)CC1,-4.05
3,N#Cc1ccc(S(=O)(=O)N2CCN(c3nc(-c4cccs4)nc4ccccc34)CC2)cc1,-2.99
4,CC(C)(C)c1ccc(S(=O)(=O)N2CCN(c3nc(-c4cccs4)nc4ccccc34)CC2)cc1,-12.9
5,O=S(=O)(c1ccc(F)cc1)N1CCN(c2nc(-c3cccc(Br)c3)nc3ccccc23)CC1,-5.82
6,S=C(NCCCc1cnc[nH]1)NCCCN(Cc1ccc(Cl)c(Cl)c1)c1ccc(Br)cn1,-6.2
7,O=S(=O)(c1ccccc1)N1CCN(c2nc(-c3ccc(F)cc3)nc3cc(Cl)ccc23)CC1,-1.96
8,O=S(=O)(c1ccc(C(F)(F)F)cc1)N1CCN(c2nc(-c3ccccc3)nc3ccccc23)CC1,-13.6
9,COc1ccc(-c2nc(N3CCN(S(=O)(=O)c4ccc(C)cc4)CC3)c3ccccc3n2)cc1,-1.79
10,O=S(=O)(c1ccccc1Br)N1CCN(c2nc(-c3cccs3)nc3ccccc23)CC1,-8.16
11,O=S(=O)(c1cccc(Cl)c1)N1CCN(c2nc(-c3cccs3)nc3ccccc23)CC1,-10.8
12,N#Cc1ccc(S(=O)(=O)N2CCN(c3nc(-c4ccccc4)nc4ccccc34)CC2)cc1,-7.6
13,COc1ccc(S(=O)(=O)N2CCN(c3nc(-c4cccs4)nc4ccccc34)CC2)cc1,-17.2
14,O=S(=O)(c1cccc(C(F)(F)F)c1)N1CCN(c2nc(-c3cccs3)nc3cc(Cl)ccc23)CC1,-16.1
15,O=S(=O)(c1ccc(Cl)cc1)N1CCN(c2nc(-c3ccc(F)cc3)nc3cc(Cl)ccc23)CC1,-2.54
16,O=S(=O)(c1ccccc1C(F)(F)F)N1CCN(c2nc(-c3cccs3)nc3ccccc23)CC1,-3.95
17,O=S(=O)(c1ccc2ccccc2c1)N1CCN(c2nc(-c3cccs3)nc3ccccc23)CC1,-3.64
18,O=S(=O)(c1ccc(Cl)cc1)N1CCN(c2nc(-c3ccc(Cl)cc3)nc3ccccc23)CC1,-12.3
19,O=S(=O)(c1ccc(F)cc1)N1CCN(c2nc(-c3ccc(F)cc3)nc3cc(Cl)ccc23)CC1,-8.46
20,O=S(=O)(c1ccc2ccccc2c1)N1CCN(c2nc(-c3ccccc3)nc3ccccc23)CC1,-6.14
21,O=S(=O)(c1ccc(F)cc1)N1CCN(c2nc(-c3ccccc3)nc3cc(Cl)ccc23)CC1,-14
22,CCOc1ccc(S(=O)(=O)N2CCN(c3nc(-c4ccccc4)nc4ccccc34)CC2)cc1,-10.2
23,O=S(=O)(c1ccc(Cl)cc1)N1CCN(c2nc(-c3cccc(Br)c3)nc3ccccc23)CC1,2.53
24,COc1ccc(S(=O)(=O)N2CCN(c3nc(-c4ccccc4)nc4ccccc34)CC2)cc1,-3.17
25,O=S(=O)(c1cccc(Cl)c1)N1CCN(c2nc(-c3ccccc3)nc3ccccc23)CC1,-12.9
26,O=S(=O)(c1ccc(F)cc1)N1CCN(c2nc(-c3cccs3)nc3ccccc23)CC1,-9.22
27,O=S(=O)(c1ccccc1F)N1CCN(c2nc(-c3cccs3)nc3ccccc23)CC1,-14.7
28,Cc1ccc(S(=O)(=O)N2CCN(c3nc(-c4cccs4)nc4ccccc34)CC2)cc1,-5.03
29,O=S(=O)(c1ccccc1Br)N1CCN(c2nc(-c3ccccc3)nc3ccccc23)CC1,-29.7
30,COc1ccc(-c2nc(N3CCN(S(=O)(=O)c4ccc(F)cc4)CC3)c3ccccc3n2)cc1,-10.8
